Test [1] is described as follows: qHTS assay for small molecules that induce genotoxicity in human embryonic kidney cells expressing luciferase-tagged ATAD5 (AID 651632). Also: nearly all actives have a fitted effect of over 15% in size. The procedure, abridged:
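DMSO vehicle served as the control. HEK293T reporter cells, 16 hr at 37C, then 30 min Amplite at room temperature; ATAD5 induction is measured as luciferase activity.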
On the technique in general: In qHTS, concentration-response curves come from the screen itself.

A short description of test [2]: qHTS assay for small molecule agonists of the p53 signaling pathway - cell viability (AID 651633; calls by dose curve; also: nearly all actives have a fitted effect of over 30% in size; also: potency is read from the fitted curve at half-maximal effect). The essentials: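 Viability counter-read: CellTiter-Glo luminescence (30 min, room temperature) in the same p53RE-bla plates. These plates had been exposed to compounds for 16 h at 37 C.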
A short description of test [3]: qHTS assay for small molecules that induce genotoxicity in human embryonic kidney cells expressing luciferase-tagged ATAD5 - cell viability (AID 651634; calls by dose curve; also: nearly all actives have a fitted effect of over 25% in size; also: potency is read from the fitted curve at half-maximal effect). The essentials: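 Here HEK293T cells with the ATAD5 luciferase reporter are incubated with test compounds for 15.5 hr, and cytotoxicity is then gauged by measuring protease activity in live cells using fluorescence.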

Test [4] in a line: qHTS assay for small molecule disruptors of the mitochondrial membrane potential - cell viability (AID 720634; calls by dose curve; also: nearly all actives have a fitted effect of over 20% in size; also: potency is read from the fitted curve at half-maximal effect). The procedure, abridged: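 Viability of HepG2 cells is scored from ATP content by luminescence; cells are exposed to compound for 1 hr at 37 C and 5% CO2, then dosed with m-MPI dye before the CellTiter-Glo reagent.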
Test [5] can be described thus: qHTS assay for small molecule disruptors of the mitochondrial membrane potential (AID 720635). Also: potency is read from the fitted curve at half-maximal effect. The procedure, abridged: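 Mitochondrial membrane potential tracked with Mito-MPS dye, red aggregates (ex 540/em 590 nm) against green monomers (ex 490/em 535 nm). Compound treatment 1 hr at 37C, dye 30 min in HepG2.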
The nature of test [6]: qHTS assay to test for compound auto fluorescence at 590 nm (red) in HepG2 cells (AID 720674). The essentials:
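1 hr compound incubation on HepG2 cells, 37 C, 5% CO2; plate read ex 540 nm / em 590 nm; intensities reported as Rose Bengal sodium equivalents.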

Test [7] can be described thus: qHTS assay to test for compound auto fluorescence at 535 nm (green) in HepG2 cells (AID 720675).
Test [8] in a line: qHTS assay to test for compound auto fluorescence at 460 nm (blue) in HEK293 cells (AID 720678). Also: potency is read from the fitted curve at half-maximal effect. The procedure, abridged:
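HEK293 cells (2,000 per well, medium with 10% dialyzed FBS) attached for 4-5 hr at 37C, then received compound and stood overnight at 37C, 5% CO2. Blue fluorescence was read at Ex/Em 405/460 nm and expressed relative to triamterene.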

Test [9] can be described thus: qHTS assay to test for compound auto fluorescence at 590 nm (red) in HEK293 cells (AID 720679). The procedure, abridged:
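HEK293 cells (2,000/well, medium with 10% dialyzed FBS) attached for 4-5 hr at 37C, received 23 nL compound and were incubated overnight at 37C, 5% CO2. Red fluorescence was then read at 540/590nm Ex/Em, referenced to Rose Bengal sodium.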

Inconclusive results are not listed. Where a structure was tested more than once in an assay, its records may differ in their call. Activity calls are given as the source filed them. Unless noted, calls follow the shape of the dose curve; as a rule, active = well fitted curve in the direction sought with a large enough effect in the repeat runs; inconclusive = weak or mixed curves; inactive = no such curve, though single readings can be large; an effect the other way counts as inactive or inconclusive.
% is scaled to controls: 0 for no effect and ±100 for the full control effect; tags tell the direction and shape of the fitted curve or compound fluorescence and quenching.

For `O=c1cc(-c2ccccc2)oc2cc(O)cc(O)c12`, the Potency entry in test [1], in [2], in test [3] and in test [8] was “inactive” each time. In addition, the Potency in [4] is 30.6 µM (active); in test [5], 3.86 µM (active). For the same compound, the call in test [6], in [7] and in test [9] was inactive.

On to `Oc1ccc(Cl)c2cccnc12`, for which the Potency entry in [1], in test [2], in test [3], in [4] and in test [8] was “inactive” each time. Besides, the Potency in test [5] was 11.9 µM (active). Further, the result in [6], in [7] and in test [9] was inactive.

`CN1CCCC(n2nc(Cc3ccc(Cl)cc3)c3ccccc3c2=O)CC1` (stereo not drawn): the Potency result in test [1], in test [2], in test [3], in [4] and in test [8] was “inactive” in each case. Moreover, the compound was called inactive in [6], in test [7] and in test [9].

As for `COC(=O)CS`, the Potency result in test [1], in [2], in test [3], in test [4], in test [5] and in test [8] was “inactive” each time. Moreover, the compound was called inactive in test [6], in [7] and in test [9].

Take `CCCCCC[C@@H](O)C/C=C\CCCCCCCC(=O)O`: the Potency result in test [1], in test [3], in [4], in test [5] and in [8] was “inactive” each time. In addition, the Potency in test [2] is 21.1 µM (active) and inactive. The outcome in [7] and in [9] was inactive.

On to `Cc1ccccc1N=C(N)Nc1ccccc1C`, for which the Potency entry in test [1], in test [2], in [3], in test [4] and in [8] was “inactive” in each case. In addition, the compound was classed as inactive in test [6], in test [7] and in test [9].

Consider `CN(C)CCN1C(=O)c2ccccc2N(C)c2ccccc21`, for which the Potency entry in [1], in [2], in [3], in test [4] and in test [8] was “inactive” in each case. Moreover, the compound was called inactive in test [6], in test [7] and in [9].

As for `CC1(CN2CCC(n3c(=O)[nH]c4ccccc43)CC2)OCc2ccccc2-n2cccc21` (stereo not drawn), the Potency result in test [1], in test [4] and in test [8] was “inactive” each time. The Potency in test [2] and in test [5] was 29.8 µM (active) throughout. The outcome in test [6], in [7] and in [9] was inactive.

For `CC1=Nc2ccc3ccccc3c2C1(C)C`, the Potency result in test [1], in [2], in [4] and in test [8] was “inactive” throughout. Further, the Potency in test [5] is 19.3 µM (active). The outcome in test [6] and in [9] was inactive.

Regarding `CN(C(=O)CN(CCO)CC(=O)N(C)C(C)(C)Cc1ccccc1)C(C)(C)Cc1ccccc1`, the Potency result in test [1], in [2], in test [3] and in test [4] was “inactive” each time. Further, the fluorescence, relative to Rose Bengal in test [6] is -0.825% [at 18.6 µM] (inactive). In test [7], the fluorescence, % of fluorescein control was -0.0053% [at 18.6 µM] (inactive). Besides, the fluorescence, % of triamterene in test [8] is 0.252% [at 18.6 µM] (inactive). Besides, in [9], the fluorescence, % of fluorescent control was 0.0938% [at 18.6 µM] (inactive).

On to `CCCCN1CCCC1C(=O)Nc1c(C)cc(C)cc1C` (stereo not drawn), for which the Potency result in test [1], in test [2], in [4] and in test [8] was “inactive” in each case. Also, the result in test [6], in test [7] and in [9] was inactive.

Take `CC1=C(Br)C(=O)C(Br)=C/C1=C(/c1ccccc1S(=O)(=O)O)c1cc(Br)c(O)c(Br)c1C`: the Potency entry in [1], in test [2], in [4] and in test [8] was “inactive” in each case. Also, the Potency in test [3] was 37 µM (active). Further, the result in test [7] and in test [9] was inactive.

Consider `CCN(CC)CCNC(=O)COc1ccc(OC)cc1`, for which the Potency result in [1], in [2], in test [4], in [5] and in test [8] was “inactive” throughout. Also, the call in [6], in test [7] and in test [9] was inactive.

`CC1=C(CC=O)C(C)(C)CCC1`: the Potency entry in test [1], in test [2], in test [3], in test [4] and in [8] was “inactive” throughout. The compound was classed as inactive in test [6], in test [7] and in test [9].

Consider `CN1CCCC(CC2c3ccccc3Sc3ccccc32)C1` (stereo not drawn), for which the Potency entry in [1], in [2], in test [3] and in test [4] was “inactive” throughout. The fluorescence, relative to Rose Bengal in [6] is 0.272% [at 18.6 µM] (inactive). Moreover, the fluorescence, % of fluorescein control in [7] is -0.0795% [at 18.6 µM] (inactive). Besides, the fluorescence, % of fluorescent control in [9] is -0.0119% [at 18.6 µM] (inactive).

As to `COc1ccccc1NC(=O)c1cc2ccccc2cc1O`, the Potency entry in test [1] and in test [3] was “inactive” throughout. The values for the Potency in test [2], in [4] and in test [8] were 54.5 µM (active), 7.7 µM (active) and 39.8 µM [fluorescent] (active), respectively. The compound was classed as inactive in test [7] and in [9].

Consider `O=C(OC(=O)c1ccccc1)c1ccccc1`, for which the Potency result in [1], in test [2], in test [4], in test [5] and in [8] was “inactive” in each case. Besides, the compound was classed as inactive in test [6], in test [7] and in [9].

For the compound `CC(CN(C)C)C(C)(O)Cc1ccc(Cl)cc1` (stereo not drawn), the Potency result in [1], in test [2], in test [4], in test [5] and in test [8] was “inactive” in each case. In addition, the call in [6], in [7] and in test [9] was inactive.

`CC(=O)c1ccc([N+](=O)[O-])cc1`: the Potency entry in test [1], in test [2], in test [3], in [4] and in test [8] was “inactive” each time. For the same compound, the result in [7] and in test [9] was inactive.

Regarding `C=C1CCC2CC1C2(C)C` (stereo not drawn), the Potency result in test [1], in test [2], in test [3] and in [8] was “inactive” in each case. Besides, the compound was called inactive in [6], in test [7] and in [9].

Regarding `Oc1c(I)cc(I)c2cccnc12`, the Potency entry in test [1], in test [3] and in [4] was “inactive” each time. In test [2], the Potency is 10.6 µM (active). Besides, the outcome in test [6], in test [7] and in [9] was inactive.

Turning to `CCCCC(CC)CN` (stereo not drawn), the Potency entry in test [1], in [2] and in test [3] was “inactive” each time. For the same compound, the result in [6], in test [7] and in test [9] was inactive.

Take `COC(=O)CCS`: the Potency entry in test [1], in test [2], in test [4], in test [5] and in [8] was “inactive” throughout. The compound was classed as inactive in test [6], in test [7] and in test [9].

For the compound `O=C(O)CCc1nc(-c2ccccc2)c(-c2ccccc2)o1`, the Potency entry in [1], in test [2], in [4], in test [5] and in test [8] was “inactive” throughout. For the same compound, the result in test [6], in test [7] and in test [9] was inactive.

In the case of `C[C@@H]1CC(=O)NN=C1c1ccc(NN=C(C#N)C#N)cc1`, the Potency entry in test [1] and in test [8] was “inactive” in each case. The values for the Potency in test [2], in [3] and in [5] were 6.68 µM (active), 23.7 µM (active) and 23.7 µM (active), respectively. Moreover, the result in [6], in test [7] and in test [9] was inactive.
